From PubChem BioAssay AID1566 (Sanford-Burnham Center for Chemical Genomics, 2009)
Among all 290,000 compounds or so, about 1,800 (0.62%) were called active. This excerpt belongs to a sample that is enriched for actives. A number with no mark means an inactive call. Rule as the data show it: active = inhibition above about 50%; inactive = the rest.

Experiment: NOD2 signaling inhibitors, cell-based, luminescence, uHTS, HEK293 (AID 1566)
Details: HEK293 NOD2/NF-kB luciferase reporter, at 4 µM, stronger effect = higher value

Structure (SMILES) | inhibition
CCN(CC)c1nc(Nc2ccc([N+](=O)[O-])cc2)nc(N(CC)CC)n1 | 15.7%
c1cc2c(cc1C1=NNC(=NC3CC3)SC1)OCCO2 | 85.7% (active)
CCCCOC(=O)C1=C(C)NC(=O)NC1c1ccc([N+](=O)[O-])s1 (centres undefined) | 17.4%
O=C(Nc1nc2c(F)cc(F)cc2s1)c1ccccn1 | 38.3%
Nc1ccc(-c2nc3ccc(N)cc3[nH]2)cc1 | -7%
CCOC(=O)c1c(C)[nH]c(C)c1C(=O)CSc1nc2ccccc2c(=O)n1-c1ccc(F)cc1 | -3.4%
Cc1ccc(NS(=O)(=O)c2ccc(-c3cnc(C4CC4)o3)cc2)cc1 | -3.1%
O=C(CCl)N(c1ccccc1)C1CCS(=O)(=O)C1 (centres undefined) | 1.5%
CC1CC(C)CN(c2ncnc3c2cnn3-c2ccc(Cl)cc2)C1 (centres undefined) | 27.7%
C=CCn1c(C)cc(C2=NNC(=NCc3ccccc3)SC2)c1C | -78%
CC[n+]1c(C)sc2cc(C)ccc21 | 5.7%
CNC(=O)CSc1nc2[nH]ncc2c(=O)[nH]1 | 10.9%
COCc1cc(=O)[nH]c(Nc2nc3ccccc3o2)n1 | -130%
O=C(COc1ccc(Cl)cc1Cl)Nc1ccccn1 | 62.1% (active)
Cc1nc2ccc(NC(=O)c3ccc(Cl)c(S(=O)(=O)N(C)c4ccccc4)c3)cc2s1 | 38.6%
COCCN1CN=C(NS(=O)(=O)c2ccc(C)cc2)NC1 | 6.3%
CCn1nc(C(=O)OCC(=O)c2cc(C)n(Cc3cccs3)c2C)c2ccccc2c1=O | -20.7%
COc1ccc(NC(=O)c2cc([N+](=O)[O-])ccc2O)cc1 | 70.6% (active)
O=[N+]([O-])c1ccc(C2OCCO2)cc1CS(=O)(=O)c1ccccc1 | -3.4%
COC(=O)C(C)Oc1ccc(-c2nccc(-c3cccs3)n2)cc1 (centres undefined) | -13.1%
O=C1c2ccccc2C(=O)c2c1oc(C(F)(F)F)c2C(=O)c1ccccc1 | 77.4% (active)
O=C(c1ccc(Cl)cc1)n1c(NCc2ccccc2)n[nH]c1=S | -38.1%

Structure (SMILES) | inhibition
Cc1ccc(NC(=O)C2SC(=Nc3ccccc3)C(C(=O)Nc3ccc(Cl)cc3)=C2N)cc1 (centres undefined) | -14.9%
O=C(NC1CCCCCC1)c1ccc(OCC2CCCO2)cc1 (centres undefined) | -82%
O=C(N/N=C/c1ccc([N+](=O)[O-])o1)C1CC1 | 23.5%
CC(=O)Oc1cccc(N2C(=O)C3CC=CCC3C2=O)c1 (centres undefined) | 2.7%
CCCN(CCC)c1ncnc2c1cnn2-c1ccc(OC)cc1 | -123%
CC(=O)c1cc(CC=C(C)C)c(O)cc1O | 30.8%
CCOc1ccccc1N1CCN(C(=O)c2c(Cl)cnn2C)CC1 | 9.1%
Cc1cc(C(F)(F)F)nc(CCNCc2c(C(=O)N3CCCC3)nc3ccccn23)n1 | 12.8%
CN1CCN(CC(=O)Nc2ccccc2Oc2ccccc2)CC1 | 15.7%
O=C(Nc1cc(Cl)ccc1O)c1cc2n(n1)C(C(F)(F)F)CC(c1ccc3c(c1)OCO3)N2 (centres undefined) | 53.1% (active)
COc1ccc(C2NC(=O)NC(C)=C2[N+](=O)[O-])cc1OC (centres undefined) | 9.2%
Cc1cc(/C=c2\sc3nc4ccccc4n3c2=O)c(C)n1-c1ccc(C(=O)O)cc1 | -0.4%
CC1(c2ccccc2)NC(=O)N(CC(=O)Nc2nnc(C3CC3)s2)C1=O (centres undefined) | -9.7%
COc1ccccc1OCC(=O)N1CCCC(Nc2ccc(C)c(C)c2)C1 (centres undefined) | 16.3%
O=C(N/N=C/c1cc([N+](=O)[O-])ccc1O)c1ccc(COc2ccc3c(c2)CCC3)o1 | 50.4% (active)
CC(C)CNC(=S)N1CCN(c2nc(-c3ccc(Cl)cc3)cs2)CC1 | 54.9% (active)
COc1cc(NCc2ccccc2O)c2ncccc2c1 | -106%
Cc1ccc(C23CC4CC(CC(NC(=O)NC(C)(C)CO)(C4)C2)C3)cc1 | -8.2%
COc1ccc(/C(O)=C/c2nc3ccccc3n(-c3ccccc3)c2=O)cc1 | 24.8%
O=C(Nc1ccncc1)Nc1cccc(C(F)(F)F)c1 | 18%
Clc1cccc(-c2ccnc3nc(-n4cccc4)nn23)c1 | 5.6%
Cc1ccc(C(=O)N/N=C\c2ccc([N+](=O)[O-])o2)cn1 | 36%

Structure (SMILES) | inhibition
Nc1cc(=O)[nH]c(SCc2ccc(Cl)cc2Cl)n1 | 58.1% (active)
O=C(NC1CCCc2c1cnn2-c1ccccc1F)c1ccccn1 (centres undefined) | -49.8%
Cc1nc(SCC(=O)N2CCCCC2)c2c(C)c(C)sc2n1 | 22.8%
C/C(=N/NC(=O)CN1CCN(Cc2ccccc2Cl)CC1)c1cccs1 | 20%
Cc1cc(NC(=O)CSc2ccc3c(c2)OCCO3)no1 | 14.9%
CC1(C)CC(=O)C=C(NCc2cccs2)C1 | 1.3%
O=C1Nc2ccccc2S/C1=C\C(=O)N1CCCC1 | -4%
COc1cc(CC(=O)Nc2nc(-c3ccc(F)c(F)c3)cs2)cc(OC)c1OC | 58.7% (active)
CNC(=S)NC1CC2CCC(C1)N2Cc1ccccc1 (centres undefined) | 0.2%
Cc1ccc2nc(NC(=O)CSCC(=O)OCC(=O)c3ccccc3)sc2c1 | 51.5% (active)
CCOC(=O)c1ccc2c(c1)nc(SCC(=O)c1ccco1)n2CC | 8.2%
Cc1c(=O)n(OCc2ccccn2)c2ccccc2[n+]1[O-] | 9.3%
Cc1ccc(S(=O)(=O)Nc2ccccc2C(=O)N2CCN(C)CC2)cc1 | 4%
CC1=C([N+](=O)[O-])C(c2ccccc2Cl)NC(=O)N1C (centres undefined) | 14.3%
COc1ccc2cc3cc(C(=O)NCCC(C)C)oc3nc2c1 | 10.4%
CC(=O)c1sc(NC(=O)C(C)C)nc1C | 8.3%
O=C(O)CSc1ncnc2sc(-c3ccccc3)cc12 | 15.1%
Cc1cccc(N2CCN(C(=O)C3CCCCC3)CC2)c1C | -34.8%
COc1cc(/C=C2\C(=N)N3N=C(S(C)(=O)=O)SC3=NC2=O)cc(OC)c1OCCOc1cccc(C)c1 | 25.9%
CC(=O)C1=C(O)C(=O)N(c2nccs2)C1c1ccccc1 (centres undefined) | -1.4%
